Experimental data published in PubChem BioAssay AID1159580 (chemical genetic matrix, 2015).
Values joined by “and” are separate entries in the source; they are usually repeats but may differ in a detail not shown here. Equal values may be shown once. Hit rate of the full screen: of about 5,500 compounds, about 2,000 (36%) were called active. Inconclusive results (about 18%) are left out. Cut-off read from the data, not from the text of the source: active = normalized growth mostly below about 0.91 (no sharp cut-off); inconclusive = no clear call, values can overlap the other calls; inactive = mostly above about 0.92. This is one part of the list.

Test: chemical genetic growth profiling, strain panel (AID 1159580);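 note: tested at 20 µM; growth read once vehicle control cultures reached saturation at 30 °C; 1 = growth at the plate median or of vehicle wells; lower values mean less growth of the strain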
Settings: S. cerevisiae deletion strains, growth OD

Measured: normalized growth

CCCCN(CCCC)CCCOC(=O)c1ccc(N)cc1
inactive: locus YAL013W, strain DEP1, hits give low values 1 | locus YAL021C, strain ccr4, hits give low values 0.992 | locus YAL026C, strain drs2, hits give low values 0.991 | locus YAL030W, strain snc1, hits give low values 0.996 | locus YBL061C, strain skt5, hits give low values 0.986 | locus YBR009C, strain hhf1, hits give low values 0.998 | locus YBR021W, strain FUR4, hits give low values 1.07 | locus YBR023C, strain chs3, hits give low values 0.99 | locus YBR171W, strain sec66, hits give low values 0.986 | locus YBR229C, strain ROT2, hits give low values 0.998 | locus YBR231C, strain swc5, hits give low values 1 | locus YBR279W, strain paf1, hits give low values 0.994 | locus YCL011C, strain gbp2, hits give low values 0.985 | locus YCL016C, strain dcc1, hits give low values 0.99 | locus YCL029C, strain bik1, hits give low values 0.982 | locus YCL061C, strain MRC1, hits give low values 0.987 | locus YCL069W, strain vba3, hits give low values 0.991 | locus YCR088W, strain abp1, hits give low values 0.985 | locus YDL005C, strain med2, hits give low values 0.994 | locus YDL035C, strain GPR1, hits give low values 0.998 | locus YDL040C, strain nat1, hits give low values 0.99 | locus YDL074C, strain BRE1, hits give low values 0.977 | locus YDL101C, strain DUN1, hits give low values 0.979 | locus YDL134C, strain PPH21, hits give low values 1 | locus YDL185W, strain tfp1, hits give low values 0.968 | locus YDL192W, strain arf1, hits give low values 0.994 | locus YDR001C, strain nth1, hits give low values 0.992 | locus YDR069C, strain doa4, hits give low values 0.99 | locus YDR101C, strain arx1, hits give low values 0.986 | locus YDR137W, strain rgp1, hits give low values 0.879 | locus YDR150W, strain NUM1, hits give low values 0.995 | locus YDR159W, strain sac3, hits give low values 0.989 | locus YDR162C, strain NBP2, hits give low values 0.984 | locus YDR195W, strain ref2 0.99 | locus YDR297W, strain sur2, hits give low values 0.993 | locus YDR318W, strain mcm21, hits give low values 0.992 | locus YDR334W, strain swr1, hits give low values 0.983 | locus YDR335W, strain msn5, hits give low values 0.989 | locus YDR388W, hits give low values 0.989 | locus YDR392W, strain spt3, hits give low values 0.983 | locus YDR502C, strain sam2, hits give low values 1.01 | locus YEL003W, strain gim4, hits give low values 0.986 | locus YEL037C, strain rad23, hits give low values 0.991 | locus YEL061C, strain CIN8 (second series), hits give low values 0.981 | locus YEL061C, strain CIN8, hits give low values 0.998 | locus YER015W, strain faa2, hits give low values 0.991 | locus YER016W, strain bim1, hits give low values 0.991 | locus YER110C, hits give low values 0.989 | locus YER111C, strain swi4, hits give low values 1 | locus YER155C, strain BEM2 (second series), hits give low values 0.984 | locus YER155C, strain BEM2, hits give low values 1 | locus YER167W, strain BCK2, hits give low values 0.995 | locus YFR010W, strain ubp6, hits give low values 0.99 | locus YGL078C, strain dbp3, hits give low values 0.992 | locus YGL086W, strain mad1, hits give low values 0.994 | locus YGL167C, strain pmr1, hits give low values 0.991 | locus YGL173C, strain kem1, hits give low values 0.983 | locus YGL227W, strain vid30, hits give low values 0.983 | locus YGL240W, strain doc1, hits give low values 1 | locus YGL248W, strain PDE1, hits give low values 1 | locus YGL253W, strain hxk2, hits give low values 0.991 | locus YGR078C, strain PAC10, hits give low values 0.97 | locus YGR135W, strain pre9, hits give low values 0.994 | locus YGR229C, strain SMI1, hits give low values 0.961 | locus YGR252W, strain gcn5, hits give low values 1.16 | locus YHR013C, strain ard1, hits give low values 0.961 | locus YHR027C, strain rpn1, hits give low values 0.991 | locus YHR030C, strain SLT2, hits give low values 0.965 | locus YHR079C, strain IRE1 (second series), hits give low values 0.977 | locus YHR079C, strain IRE1, hits give low values 0.973 | locus YHR094C, strain hxt1, hits give low values 0.985 | locus YHR129C, strain ARP1, hits give low values 0.989 | locus YHR142W, strain chs7, hits give low values 0.992 | locus YHR200W, strain rpn10, hits give low values 0.996 | locus YIL066C, strain RNR3, hits give low values 0.991 | locus YIL073C, strain SPO22, hits give low values 0.937 | locus YIL125W, strain kgd1, hits give low values 0.987 | locus YIR030C, strain dcg1, hits give low values 0.997 | locus YJL092W, strain hpr5, hits give low values 0.986 | locus YJL095W, strain BCK1 (second series), hits give low values 0.993 | locus YJL095W, strain BCK1, hits give low values 0.967 and 0.982 | locus YJL115W, strain asf1, hits give low values 0.993 | locus YJL129C, strain trk1, hits give low values 1 | locus YJL134W, strain LCB3, hits give low values 0.993 | locus YJL154C, strain vps35, hits give low values 0.987 | locus YJL164C, strain tpk1, hits give low values 0.964 | locus YJL166W, strain qcr8, hits give low values 0.996 | locus YJL168C, strain set2, hits give low values 0.988 | locus YJL187C, strain SWE1 (second series), hits give low values 0.962 | locus YJL187C, strain SWE1, hits give low values 0.992 | locus YJR043C, strain POL32, hits give low values 0.993 | locus YJR066W, strain TOR1, hits give low values 0.95
